The nature of test [1]: NCI Yeast Anticancer Drug Screen. Data for the rad50 strain (AID 155).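 Also: 0% = growth of vehicle-only cultures of the same strain.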 The following applies: S. cerevisiae rad50 strain growth inhibition, active compounds read high. An outline of the steps:
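Cells are treated with compound, grown, and their growth is then scored against vehicle-only cultures of the same repair-deficient yeast strain.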

Test [2] is described as follows: NCI Yeast Anticancer Drug Screen. Data for the mec2-1 strain (AID 157). The note with it: S. cerevisiae mec2-1 strain, active compounds read high. An outline of the steps:
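Each compound was tested on mec2-1 yeast, a strain altered in DNA damage repair or cell cycle control. Growth inhibition is reported relative to vehicle.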

Test [3] in a line: NCI Yeast Anticancer Drug Screen. Data for the sgs1 mgt1 strain (AID 161).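 Also: 0% = growth of cultures given vehicle only.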 The note with it: S. cerevisiae sgs1 mgt1 strain, active compounds read high. An outline of the steps: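 Test agents were incubated with a DNA-repair-mutant yeast strain. Growth was then read and compared against vehicle-treated controls.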
The nature of test [4]: NCI Yeast Anticancer Drug Screen. Data for the cln2 rad14 strain (AID 165).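 Also: 0% = growth equal to vehicle treated cultures.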 The following applies: S. cerevisiae cln2 rad14 strain, active compounds read high. Put shortly:
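Test compounds were added to cln2 rad14 yeast cultures; inhibition of growth was then determined by comparison with vehicle treatment.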

The nature of test [5]: NCI Yeast Anticancer Drug Screen. Data for the bub3 strain (AID 167). The note with it: S. cerevisiae bub3 mutant strain, active compounds read high. An outline of the steps: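 Part of a panel of yeast mutants defective in DNA damage repair or cell cycle regulation. Each strain is grown with compound, and inhibition is calculated relative to solvent-treated cultures.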
Test [6] is described as follows: NCI Yeast Anticancer Drug Screen. Data for the mlh1 rad18 strain (AID 175). The following applies: S. cerevisiae mlh1 rad18 strain growth inhibition, active compounds read high. An outline of the steps:
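Inhibition values reflect reduced growth of mutant yeast versus vehicle-treated controls following compound exposure; the mutations affect DNA damage repair.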

The mark [7] stands for this setting: at 5.0 µM (retest, dose inferred, filed as 0.5).
Where [8] appears, read: at 50.0 µM (retest, dose inferred, filed as 5.0).

This is part of a sample that, as a whole, favours compounds with a hit. Of some 79,000 tested, about 15% had one in any assay. Active and inactive are the calls of the source. Rule as the data show it: active = growth inhibition above about 70%; inactive = the rest.

Consider `[N-]=[N+]=Nc1c(C=O)c(=O)n(-c2ccccc2)c2ccccc12`, for which the growth inhibition is 8% (inactive) in test [1] (setting [7]); 57% (inactive) in test [1] (setting [8]); 67.2% (inactive) in test [1] (at 50.0 µM); -1% (inactive) in test [2] (setting [7]); 60% (inactive) in test [2] (setting [8]); 80.4% (active) in test [2] (at 50.0 µM). Further, the growth inhibition in test [3] (setting [7]) was -5% (inactive); in test [3] (setting [8]), 47% (inactive); in test [3] (at 50.0 µM) it was 79% (active); in test [4] (setting [7]), 0% (inactive); in test [4] (setting [8]) it was 29% (inactive); in test [4] (at 50.0 µM), 63.5% (inactive). Also, the growth inhibition was -23% (inactive) in test [5] (setting [7]); 26% (inactive) in test [5] (setting [8]); 63.6% (inactive) in test [5] (at 50.0 µM); 6% (inactive) in test [6] (setting [7]); 67% (inactive) in test [6] (setting [8]); 68.7% (inactive) in test [6] (at 50.0 µM).
As for `CC(C)OC(=O)CCCCCC1CCCCC1`, the growth inhibition in test [1] (setting [7]) is 6% (inactive); in test [1] (setting [8]) it was 9% (inactive); in test [1] (at 50.0 µM) it was 0.95% (inactive); in test [2] (setting [7]), -2% (inactive); in test [2] (setting [8]), 2% (inactive); in test [2] (at 50.0 µM), 13.5% (inactive). Further, the growth inhibition in test [3] (setting [7]) is 3% (inactive); in test [3] (setting [8]) it was 11% (inactive); in test [3] (at 50.0 µM) it was 1.4% (inactive); in test [4] (setting [7]) it was 10% (inactive); in test [4] (setting [8]), 6% (inactive); in test [4] (at 50.0 µM), 31.7% (inactive). In addition, the growth inhibition in test [5] (setting [7]) is 8% (inactive); in test [5] (setting [8]), 3% (inactive); in test [5] (at 50.0 µM) it was -0.25% (inactive); in test [6] (setting [7]) it was 4% (inactive); in test [6] (setting [8]), 7% (inactive); in test [6] (at 50.0 µM), 8.8% (inactive).
As to `CC(=O)Oc1c2ccccc2c(C)c2c1ccc1ccccc12`, the growth inhibition was 65% (inactive) in test [1] (setting [7]); 93% (active) in test [1] (setting [8]); 96% (active) in test [1] (at 50.0 µM); 84% (active) in test [2] (setting [7]); 92% (active) in test [2] (setting [8]); 95% (active) in test [2] (at 50.0 µM). The growth inhibition is 89% (active) in test [3] (setting [7]); 93% (active) in test [3] (setting [8]); 96% (active) in test [3] (at 50.0 µM); 49% (inactive) in test [4] (setting [7]); 92% (active) in test [4] (setting [8]); 94.2% (active) in test [4] (at 50.0 µM). The growth inhibition in test [5] (setting [7]) is 37% (inactive); in test [5] (setting [8]) it was 93% (active); in test [5] (at 50.0 µM), 96.7% (active); in test [6] (setting [7]), 91% (active); in test [6] (setting [8]), 90% (active); in test [6] (at 50.0 µM), 91.8% (active).
Consider `O=C(CC(=O)c1ccccc1)CC(=O)c1ccccc1Cl`, for which the growth inhibition in test [1] (setting [7]) was -1% (inactive); in test [1] (setting [8]), 85% (active); in test [1] (at 50.0 µM) it was 88.1% (active); in test [2] (setting [7]), 8% (inactive); in test [2] (setting [8]), 88% (active); in test [2] (at 50.0 µM), 88% (active). In addition, the growth inhibition in test [3] (setting [7]) was -2% (inactive); in test [3] (setting [8]), 90% (active); in test [3] (at 50.0 µM), 81.2% (active); in test [4] (setting [7]) it was -5% (inactive); in test [4] (setting [8]) it was 81% (active); in test [4] (at 50.0 µM) it was 68.2% (inactive). Besides, the growth inhibition in test [5] (setting [7]) is -2% (inactive); in test [5] (setting [8]), 95% (active); in test [5] (at 50.0 µM) it was 78.8% (active); in test [6] (setting [7]), 0% (inactive); in test [6] (setting [8]) it was 92% (active); in test [6] (at 50.0 µM), 85.7% (active).
Consider `ONC(=Nc1cccc2ccccc12)C(=Nc1cccc2ccccc12)NO`, for which the growth inhibition in test [1] (setting [7]) is 9% (inactive); in test [1] (setting [8]), 65% (inactive); in test [1] (at 50.0 µM), 33.9% (inactive); in test [2] (setting [7]), -8% (inactive); in test [2] (setting [8]), 97% (active); in test [2] (at 50.0 µM), 23.3% (inactive). Besides, the growth inhibition in test [3] (setting [7]) was 8% (inactive); in test [3] (setting [8]) it was 46% (inactive); in test [3] (at 50.0 µM), 13.4% (inactive); in test [4] (setting [7]) it was -16% (inactive); in test [4] (setting [8]), 73% (active); in test [4] (at 50.0 µM) it was -41.9% (inactive). Further, the growth inhibition in test [5] (setting [7]) was 10% (inactive); in test [5] (setting [8]), 97% (active); in test [5] (at 50.0 µM) it was 47.5% (inactive); in test [6] (setting [7]) it was -9% (inactive); in test [6] (setting [8]), 91% (active); in test [6] (at 50.0 µM), 57.6% (inactive).
As to `O=C1C=CC(=O)N1c1ccc(Cl)cc1Br`, the growth inhibition in test [1] (setting [7]) is 49% (inactive); in test [1] (setting [8]), 42% (inactive); in test [1] (at 50.0 µM), 93.3% (active); in test [2] (setting [7]) it was 40% (inactive); in test [2] (setting [8]), 44% (inactive); in test [2] (at 50.0 µM) it was 94.3% (active). In addition, the growth inhibition in test [3] (setting [7]) is 100% (active); in test [3] (setting [8]), 100% (active); in test [3] (at 50.0 µM) it was 94.2% (active); in test [4] (setting [7]) it was 68% (inactive); in test [4] (setting [8]) it was 100% (active); in test [4] (at 50.0 µM), 92.4% (active). The growth inhibition in test [5] (setting [7]) is 100% (active); in test [5] (setting [8]) it was 99% (active); in test [5] (at 50.0 µM) it was 58.4% (inactive); in test [6] (setting [7]), 28% (inactive); in test [6] (setting [8]), 45% (inactive); in test [6] (at 50.0 µM), 92.5% (active).
Regarding `CCN(CC)CCNc1ccc(C)c2sc3c(OC)cccc3c(=O)c12`, the growth inhibition is 1% (inactive) in test [1] (setting [7]); 22% (inactive) in test [1] (setting [8]); 74.6% (active) in test [1] (at 50.0 µM); -1% (inactive) in test [2] (setting [7]); 4% (inactive) in test [2] (setting [8]); 9.75% (inactive) in test [2] (at 50.0 µM). The growth inhibition was -3% (inactive) in test [3] (setting [7]); 22% (inactive) in test [3] (setting [8]); 25.6% (inactive) in test [3] (at 50.0 µM); -2% (inactive) in test [4] (setting [7]); 8% (inactive) in test [4] (setting [8]); -2.4% (inactive) in test [4] (at 50.0 µM). The growth inhibition was -1% (inactive) in test [5] (setting [7]); 11% (inactive) in test [5] (setting [8]); 23.4% (inactive) in test [5] (at 50.0 µM); -5% (inactive) in test [6] (setting [7]); 36% (inactive) in test [6] (setting [8]); 11.8% (inactive) in test [6] (at 50.0 µM).

The values are drawn from PubChem BioAssay (NCI).
